Growth data for eleven compounds are collected here from PubChem BioAssay (NCI).

This is part of a sample that, as a whole, favours compounds with a hit. Of some 83,000 tested, about 20% had one in any assay.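 Percent growth is the endpoint: 0 to 100 indicates growth inhibition (40 means 60% inhibition), 0 means no net growth, and negative values indicate cell death.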 Unmarked numbers belong to inactive results. The source made the active and inactive calls. How the source made its calls: active means growth percent below 10; inactive means the rest.

This assay deals with HL-60(TB) leukemia. The experiment in a line: NCI-60 one-dose screen, 48 h (100 = growth as untreated, 0 = no growth, -100 = all killed). The following applies: 10 µM unless noted.
As to `COc1ccc(/C=C2\Oc3cc(OCCCCN4CCCC4)ccc3C2=O)cc1`, the growth was 92.1%.
The value for `COc1cc(CNC(=O)CCCC/C=C/C(C)C)ccc1OCc1cn(-c2ccc(C(F)(F)F)cc2)nn1` was 85.3%; that for `O=C(Nc1ccc2ncnc(Nc3ccc(F)c(Cl)c3)c2c1)c1cccs1` was 89.7%.
`CCCCCCNC(=O)Oc1ccc(/C(=C(/CC)Cc2ccccc2)c2ccc(OCCCN(C)C)cc2)cc1`: the growth was 64.2%.
The value for `N#Cc1c(NC(=O)c2ccco2)[n+]([O-])c2cc(F)c(F)cc2[n+]1[O-]` was 38%; that for `CC(C)CCN(CCC(C)C)CC(O)c1cc2c(c3ccccc13)CCCC2` (stereo unspecified) was 78.6%.
The figure for `O=C(/C=C/c1ccc(Cl)cc1)c1ccc(NC(=O)N2CCN(c3cc4c(cc3F)c(=O)c(C(=O)O)cn4C3CC3)CC2)cc1` is 94.2%.
The value for `CC1(O)CCC2CC3OC3(C)CCC3OC3(C)CCC1C2(C)C` (stereo unspecified) was 120%.
For the compound `COC1=CC(c2ccc[nH]2)=N/C1=C\c1[nH]c(C)c(CC(=O)OCc2ccccc2)c1CCC(=O)OCc1ccccc1`, the growth was -31.1% (active).
As for `O=[N+]([O-])c1cc(Cl)cc(Cl)c1O`, the growth was 99.5%.
`Cn1ccnc1C(=O)/C=C/c1ccc(CC(=O)Nc2ccccc2)cc1`: the growth was -27.2% (active).
